The supplement of paper PMC6522484
± gives the standard deviation of the averaged measurements.

How the values were obtained:
DLD1 [1] = experiment: cell viability (CellTiter-Glo) relative to plate median (fraction of plate median); higher = more viable cells; details: 5 µM; treatment time 24 h; reporter: 7TFP
Method in brief: (§1)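 Per-well firefly luciferase or CellTiterGlo luminescence, normalised to the plate median, is what is reported. It was measured in colorectal cancer cells with stable lentiviral TCF/Wnt firefly luciferase reporters after a 24 h treatment with library compounds at a final 5 µM. The mean of two independent replicates is given.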

HCT116 = experiment: as above; details: 5 µM; treatment time 24 h; reporter: TCF4/Wnt
Method in brief: as §1

SW480 [2] = experiment: as above; details: 5 µM; treatment time 24 h; reporter: 7TFP
Method in brief: as §1

DLD1 [3] = experiment: TCF/Wnt firefly luciferase reporter signal relative to plate median (fraction of plate median); higher = higher Wnt reporter signal; details: 5 µM; treatment time 24 h; reporter: 7TFP
Method in brief: as §1

SW480 [4] = experiment: as above; details: 5 µM; treatment time 24 h; reporter: 7TFP
Method in brief: as §1

Compound	cell viability (DLD1 [1])	cell viability (HCT116)	cell viability (SW480 [2])	TCF/Wnt firefly luciferase reporter signal (DLD1 [3])	TCF/Wnt firefly luciferase reporter signal (SW480 [4])
N#C[C@H](O[C@@H]1O[C@H](CO[C@@H]2O[C@H](CO)[C@@H](O)[C@H](O)[C@H]2O)[C@@H](O)[C@H](O)[C@H]1O)c1ccccc1	1.01 ± 0.09	1.04 ± 0.089	1.01 ± 0.042	0.757 ± 0.0042	0.916 ± 0.071
N#Cc1nn(-c2c(Cl)cc(C(F)(F)F)cc2Cl)c(N)c1[S+]([O-])C(F)(F)F (stereo not given)	1.02 ± 0.045	1.04 ± 0.028	1.005 ± 0.0071	1.01 ± 0.05	1.015 ± 0.0071
CC(C)c1ccc2c(c1O)CC[C@H]1C3=C(CC[C@]21C)C(=O)OC3	1.1 ± 0.042	1.1 ± 0.099	1.09	1.04 ± 0.19	1.06
CC[C@@H](CO)NC(=O)[C@@H]1C=C2c3cccc4[nH]cc(c34)C[C@H]2N(C)C1	0.968 ± 0.045	1.02 ± 0.028	0.957 ± 0.054	1.04 ± 0.028	1.075 ± 0.0071
S=C=NCc1ccccc1	0.961 ± 0.053	0.928 ± 0.039	0.959 ± 0.012	0.748 ± 0.17	0.822 ± 0.071
CC(C)CCCC1(C)C=Cc2c(O)c3c(c(CCC(C)C)c2O1)OC12C(CC4CC1C(C)(C)OC2(CCC(C)C(=O)O)C4O)C3=O (stereo not given)	1.08 ± 0.042	0.997 ± 0.0042	1.07 ± 0.092	1.06 ± 0.014	1.06 ± 0.092
Cc1ccc(-c2nc3ccc(C)cn3c2CC(=O)N(C)C)cc1	1.02 ± 0.035	1.09 ± 0.16	0.955 ± 0.056	1.13 ± 0.085	0.988 ± 0.06
CNC(C)[C@H](O)c1ccccc1 (stereo not given in full)	0.976 ± 0.063	0.917 ± 0.0099	1.02 ± 0.03	0.978 ± 0.2	1 ± 0.095
CC[C@@]1(O)C(=O)OCc2c1cc1n(c2=O)Cc2cc3ccccc3nc2-1	0.91 ± 0.094	0.292 ± 0.067	0.925 ± 0.041	1.01 ± 0.12	0.911 ± 0.016
CC1NC(=O)C(NC(=O)c2cnc3ccccc3n2)COC(=O)C(C(C)C)N(C)C(=O)C2CSSCC(C(=O)N(C)C(C(C)C)C(=O)OCC(NC(=O)c3cnc4ccccc4n3)C(=O)NC(C)C(=O)N2C)N(C)C1=O (stereo not given) [Triostin A]	0.968 ± 0.028	0.984 ± 0.08	0.992 ± 0.054	0.941 ± 0.073	0.871 ± 0.037
Oc1ccc(Cl)cc1	1.06 ± 0.064	0.892 ± 0.025	0.961 ± 0.04	1.03 ± 0.042	1.115 ± 0.0071
CN1CCCCC1c1ccc(-c2cccnc2)nc1 (stereo not given)	0.963 ± 0.024	0.901 ± 0.12	1.01 ± 0.027	1.03 ± 0.021	0.983 ± 0.096
C[C@]12CCC(=O)C=C1CCc1ccc(O)cc12	1.03 ± 0.042	1.05 ± 0.05	1.05 ± 0.014	1.07 ± 0.14	1.03 ± 0.028
NC(=O)CN1CCCC1=O	1.02 ± 0.051	1.01 ± 0.092	0.955 ± 0.024	0.925 ± 0.023	1.15 ± 0.05
CC(=O)O[C@@H]1C[C@@]2(C)[C@H](c3ccoc3)C[C@H]3O[C@]32[C@]2(C)C(=O)C(O)=C3C(C)(C)C(=O)C=C[C@]3(C)[C@@H]12	0.901 ± 0.044	0.824 ± 0.14	1.09 ± 0.12	0.888 ± 0.03	0.831 ± 0.19
CC(=O)[O][Hg][c]1ccccc1	0.0442 ± 0.012	0.0479 ± 0.031	0.0258 ± 0.0048	0.0227 ± 0.0033	0.0222 ± 0.0026
COc1ccc(O)c2c(=O)c3c(OC)cc4c(c3oc12)C1C=COC1O4 (stereo not given)	1.06 ± 0.057	1.03 ± 0.057	1.02 ± 0.028	1.01 ± 0.11	0.999 ± 0.044
CC(C)N(CCC(C(N)=O)(c1ccccc1)c1ccccn1)C(C)C (stereo not given)	0.914 ± 0.077	0.964 ± 0.029	0.981 ± 0.011	1.16 ± 0.071	1.13 ± 0.014
CC[C@H]1[C@@H]2C[C@H]3[C@@H]4N(C)c5ccccc5[C@]45C[C@@H]([C@@H]2[C@H]5O)N3[C@@H]1O	0.898 ± 0.03	0.899 ± 0.1	0.95 ± 0.023	0.942 ± 0.0085	1.05 ± 0.05
COc1ccc2c(c1O)-c1c(OC)c(OC)cc3c1[C@H](C2)N(C)CC3	0.993 ± 0.067	1.055 ± 0.0071	1 ± 0.035	0.885 ± 0.089	0.926 ± 0.012
NCCCNCCSP(=O)(O)O	1.02 ± 0.14	1.08 ± 0.071	1.06 ± 0.021	1.1 ± 0.028	1.05 ± 0.035
CC(C)[N+](C)(CCC(C(N)=O)(c1ccccc1)c1ccccc1)C(C)C	1.045 ± 0.0071	1.055 ± 0.0071	0.996 ± 0.0057	1.02 ± 0.12	1.03 ± 0.042
CNC(C)(C)Cc1ccccc1	1.02	1.01 ± 0.021	1.06 ± 0.014	1.09	0.932 ± 0.04
CC(=O)O[C@H]1CC[C@@]2(C)[C@H](CC[C@@H]3[C@@H]2CC[C@]2(C)[C@@H](C4=CC(=O)OC4)[C@@H](OC(C)=O)C[C@]32O)C1	0.633 ± 0.0092	0.723 ± 0.06	0.82 ± 0.086	0.277 ± 0.1	0.592 ± 0.088
c1cc2c(cc1[C@H]1OC[C@H]3[C@@H]1CO[C@H]3c1ccc3c(c1)OCO3)OCO2	1.03 ± 0.014	1.03 ± 0.13	0.952 ± 0.068	1.09 ± 0.064	0.932 ± 0.21
O=[N+]([O-])O[C@@H]1CO[C@H]2[C@@H]1OC[C@@H]2O	0.98 ± 0.018	1.06 ± 0.028	1.02 ± 0.03	0.989 ± 0.28	0.915 ± 0.12
COc1ccc2c(c1)[C@]13CCCC[C@@H]1[C@H](C2)N(C)CC3	1 ± 0.053	0.992 ± 0.096	1.02 ± 0.035	1.03 ± 0.14	1 ± 0.023
C#C[C@]1(O)CC[C@H]2[C@@H]3CCC4=CC(=O)CC[C@]4(C)[C@H]3CC[C@@]21C	1.02 ± 0.042	1.06 ± 0.021	0.962 ± 0.048	1.05 ± 0.064	1.05 ± 0.076
